Pol kappa inh-1 – qHTS for Inhibitors of Polymerase Kappa | DNA polymerase kappa (Homo sapiens), Q9UBT6 | purified Pol kappa, fluorescent DNA synthesis assay, 10 min | Potency, µM (titrated, usually from 107 µM), usual class: inhibitors | actives 0.53% (n = 400,000)
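First, compounds were pin-transferred onto 10 nM Pol kappa. After 15 min at room temperature, substrate was added to 50 nM final. Fluorescence was then measured kinetically at 0 and 10 min.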
TDP1 block – qHTS Assay for Inhibitors of Tyrosyl-DNA Phosphodiesterase (TDP1); AID 485290, 2010; Tyrosyl-DNA phosphodiesterase 1 (Homo sapiens), Q9NUW8; Potency, µM (doses to about 130 µM), most hits filed as inhibitors; actives 0.28% (n = 350,000); recombinant TDP1, AlphaScreen DNA substrate cleavage; also: nearly all actives have a fitted effect of over 40% in size
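Recombinant E. coli-expressed Tdp1 (1 nM) preincubated with compound 15 min at RT, then 5'-biotin/3'-phosphotyrosine-FITC DNA substrate (15 nM) added for 5 min. AlphaScreen beads (10 ug/ml) added, 10 min RT; tyrosine-FITC cleavage read as signal loss.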
Pol eta inh-1 – qHTS for Inhibitors of Polymerase Eta; DNA polymerase eta (Homo sapiens), Q9Y253; recombinant Pol eta, fluorescent DNA replication assay; Potency, µM (series often up to 114 µM), hits mostly inhibitors; actives 1.2% (n = 390,000); AID 588591, 2011
Target sequence (Q9Y253 whole entry, looked up): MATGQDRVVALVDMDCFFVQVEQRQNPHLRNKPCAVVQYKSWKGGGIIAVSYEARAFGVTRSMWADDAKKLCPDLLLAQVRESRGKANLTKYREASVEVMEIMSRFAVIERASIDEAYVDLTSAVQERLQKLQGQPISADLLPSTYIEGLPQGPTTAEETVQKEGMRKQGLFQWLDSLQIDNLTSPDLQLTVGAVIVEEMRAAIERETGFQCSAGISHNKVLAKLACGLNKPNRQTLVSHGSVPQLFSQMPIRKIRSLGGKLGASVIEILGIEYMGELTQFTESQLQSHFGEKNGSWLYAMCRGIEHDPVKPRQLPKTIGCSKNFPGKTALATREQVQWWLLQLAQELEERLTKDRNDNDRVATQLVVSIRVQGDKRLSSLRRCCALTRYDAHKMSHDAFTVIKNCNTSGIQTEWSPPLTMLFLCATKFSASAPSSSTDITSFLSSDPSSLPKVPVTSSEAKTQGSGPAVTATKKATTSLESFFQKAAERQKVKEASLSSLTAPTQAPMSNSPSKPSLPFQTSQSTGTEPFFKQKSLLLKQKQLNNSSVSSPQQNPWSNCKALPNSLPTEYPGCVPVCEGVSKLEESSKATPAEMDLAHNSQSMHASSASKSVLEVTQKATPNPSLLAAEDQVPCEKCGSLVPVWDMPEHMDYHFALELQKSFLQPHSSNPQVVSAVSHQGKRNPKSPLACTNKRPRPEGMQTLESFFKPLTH
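Fluorescent replication assay: 50 nM final substrate added after a 15 min room-temperature compound preincubation with 10 nM enzyme. Signal taken at 0 min and again at 10 min.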
FEN1 inh-1 – qHTS Assay for the Inhibitors of Human Flap endonuclease 1 (FEN1). AID 588795, 2011. Recombinant FEN1 flap cleavage, fluorescence, 15 min. actives 0.35% (n = 390,000). Potency, µM (highest dose often 114 µM), usual class: inhibitors. P39748; also: nearly all actives have a fitted effect of over 65% in size
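Compounds are tested as a concentration series against 10 nM FEN1; after a 15 min room-temperature preincubation, 50 nM substrate starts cleavage, with plate reads at 0 and 15 min. Normalized responses are fitted by a Hill equation.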
Pol iota inh – qHTS for Inhibitors of Polymerase Iota; Potency, µM (highest dose often 115 µM), usual class: inhibitors; actives 1% (n = 390,000); DNA polymerase iota (Homo sapiens), Q9UNA4; Pol iota fluorescent replication assay, 10 min
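Pol iota at 10 nM preincubated 15 min with compounds at room temperature; reaction started with fluorescent substrate, 50 nM final. Fluorescence read kinetically at 0 and 10 min; buffer-only wells as negative control.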
Pol beta inh – qHTS Assay for Inhibitors of DNA Polymerase Beta; P06746; Pol beta primer extension/strand displacement, fluorescence kinetic; Potency, µM (doses to about 114 µM), most hits filed as inhibitors; actives 1.3% (n = 340,000)
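Kinetic readout of DNA synthesis with strand displacement by Pol beta. Compound and 10 nM enzyme sit 15 min at room temperature; 50 nM substrate starts the reaction, read immediately and at 10 min.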
TbPGK inh – qHTS for inhibitors of Phosphogylcerate Kinase: Hit Validation Screen; AID 686980, 2013; Potency, µM (series often up to 57.5 µM), usual class: inhibitors; shares compounds with Pol kappa inh-1; actives 79% (n = 500); TbPGK coupled GAPDH assay, Kinase-Glo luminescence; also: nearly all actives have a fitted effect of over 65% in size
POLI cherry-pick – qHTS for Inhibitors of Polymerase Iota: Confirmatory Assay for Cherry-picked Compounds; Potency, µM, actives largely listed as inhibitors; actives 77% (n = 1,500); AID 720496, 2013; shares compounds with Pol kappa inh-1; Pol iota primer extension, TAMRA/BHQ fluorescence
GALK confirm – Confirmation Assay for Inhibitors of Human Galactokinase (GALK). shares compounds with Pol eta inh-1. purified GALK, Kinase-Glo ATP depletion luminescence. Potency, µM (highest dose often 115 µM), hits mostly inhibitors. actives 70% (n = 150)
Redox cycling – Confirmatory Assay for Inhibitors of Human Galactokinase (GALK): Phenol-HRP redox assay counterscreen. Potency, µM (highest dose often 115 µM), most hits filed as inhibitors. Phenol red-HRP H2O2 redox cycling, absorbance 600 nm. shares compounds with Pol eta inh-1. AID 2035, 2009. actives 40% (n = 150)
HEK293 viability – Secondary Assay for Inhibitors of Human Galactokinase (GALK): HEK-293 Cell Viability Assay; shares compounds with Pol eta inh-1; HEK-293 viability, ATP luminescence (CellTiter-Glo), 24/48 h; Potency, µM (highest dose often 46.1 µM), actives largely listed as inhibitors; actives 10% (n = 170); AID 2547, 2010
Pol kappa inh-2 – qHTS for Inhibitors of Polymerase Kappa: Confirmatory Assay for Cherry-picked Compounds. shares compounds with Pol eta inh-1. purified Pol-kappa, fluorescent strand-displacement substrate. Potency, µM, actives largely listed as inhibitors. actives 76% (n = 920)
Pol eta inh-2 – qHTS for Inhibitors of Polymerase Eta: Confirmatory Assay for Cherry-picked Compounds. shares compounds with Pol eta inh-1. Pol eta primer extension, TAMRA/BHQ fluorescence, 10 min. Potency, µM, most hits filed as inhibitors. actives 64% (n = 2,600). AID 720502, 2013
FEN1 inh-2 – qHTS Assay for the Inhibitors of FEN1: Confirmatory Assay for Cherry-picked Compounds. FEN1 flap cleavage, TAMRA/BHQ2 fluorogenic DNA substrate. AID 720498, 2013. actives 79% (n = 880). shares compounds with FEN1 inh-1. Potency, µM, hits mostly inhibitors; also: nearly all actives have a fitted effect of over 60% in size
A number is an active result; . = inactive; ? = inconclusive; / = no result given; [ ] = another dose, or the depositor's remark. Hits are enriched below; roughly 2.4% of the tested compounds scored in any of these assays. Calls follow the shape of the dose curve; as a rule, active = well fitted curve in the direction sought with a large enough effect; inconclusive = small, poorly fitted or top-dose-only effect, or another doubt; inactive = no such curve, though single readings can be large; an effect the other way counts as inactive or inconclusive.

SMILES | Pol kappa inh-1 | TDP1 block | Pol eta inh-1 | FEN1 inh-1 | Pol iota inh | Pol beta inh | POLI cherry-pick | Pol eta inh-2 | FEN1 inh-2 | others
O=C(N/N=C/c1ccc(-c2ccc(Cl)c(C(=O)O)c2)o1)c1cc2c(ccc3ccccc32)o1 | 32µM | . | 11µM | 40µM | 18µM | ? | 75 | 19 | 21
Cn1cnnc1SCC(=O)Nc1sc2c(c1C(N)=O)CCC2 | ? | / | 22µM | 32µM | ? | 14µM | 67 | 43 | ?
C=C1NN(CC2CC2)C(=O)N1c1ccc(OCc2ccccc2)cc1 | . | / | / | . | . | / | / | / | /
Cn1ncc(N=Cc2ccccc2)c1C(N)=O | . | . | ? | . | . | . | / | / | /
O=C(O)c1cn(C2CC2)c2cc(N3CCN(S(=O)(=O)c4ccc5c(c4)OCCO5)CC3)c(F)cc2c1=O | . | . | 79µM | ? | . | . | 27 | / | 43
N#Cc1c(-c2ccco2)cc(-c2ccccc2)[nH]c1=O | ? | / | . | . | 10µM | ? | 42 | 27 | 76 | Pol kappa inh-2=12
CC(=O)Nc1sc2c(c1-c1nc3ccccc3s1)CCCN(C(C)C)C2 | / | / | / | / | / | / | 53 | / | 7.6 | Pol kappa inh-2=12
CCCCCc1ccc(-c2cn(Cc3ccc4c(c3)C(=O)c3ccccc3C4=O)nn2)cc1 | . | / | / | . | . | / | / | / | /
Cc1ccc2c(c1)C/C(=C/c1ccc(N(C)C)cc1)C2=O | . | / | / | . | . | / | / | / | /
CC(OC(=O)/C(C#N)=C/c1ccc(N(C)C)cc1)C(=O)N(C)c1ccccc1 (stereo not given) | 79µM | . | 79µM | 50µM | 50µM | / | 24 | 34 | 38
CC(=O)Nc1ccc2nc3c(=O)[nH]c(=O)[nH]c3nc2c1 | 28µM | ? | / | 28µM | 8.9µM | 28µM | 12 | 17 | 38 | Pol kappa inh-2=2.4
CCOC(=O)c1c(C)nc(C)c(C(=O)OCC)c1-c1ccc(Br)cc1 | . | . | . | . | . | . | / | / | /
O=C(O)COc1ccccc1C=NNc1ccc([N+](=O)[O-])cc1S(=O)(=O)Nc1ccc(Cl)cc1 | . | . | 22µM | . | ? | / | 84 | 48 | 76 | Pol kappa inh-2=?
O=C(O)CSc1cc(NS(=O)(=O)c2cccc([N+](=O)[O-])c2)c2ccccc2c1O | ? | . | 22µM | 3.2µM | 3.2µM | 79µM | 27 | 27 | 76 | GALK confirm=33µM;Redox cycling=21µM;HEK293 viability=.
C(=C\c1ccnc2ccccc12)/c1ccc(N(Cc2ccccc2)Cc2ccccc2)cc1 | . | / | / | . | . | / | / | / | /
O=C(O)CCNc1cc(N2CCN(C(=O)c3ccco3)CC2)c2noc3c2c1C(=O)c1ccccc1-3 | 13µM | . | 3.2µM | 32µM | ? | 18µM | 17 | 6.7 | 30 | TbPGK inh=21µM;Pol kappa inh-2=?
CC(=O)C1CCC2C3CC=C4CC(SC(=N)N)CCC4(C)C3CCC12C (stereo not given) | . | / | . | ? | . | / | / | / | ?
CC(=O)Nc1sc2c(c1-c1nc3ccccc3s1)CCN(C)C2 | / | / | / | / | / | / | 38 | / | 5.4
O=C1OCCC1Sc1nc2ccccc2c(=O)n1-c1ccc(F)cc1 (stereo not given) | . | . | . | . | . | . | / | / | /
COc1ccc2c(=O)n3nc(Nc4cccc(N5CCN(C)CC5)c4)sc3nc2c1 | / | / | / | / | / | / | / | / | ?
O=c1cc2oc3cc(O)c(O)cc3c(-c3ccccc3[N+](=O)[O-])c-2cc1O | 0.79µM | / | 0.79µM | ? | ? | 0.32µM | 0.75 | 2.1 | ? | TbPGK inh=0.29µM
CCCCC(=O)Nc1sc2c(c1-c1nc3ccccc3s1)CCN(C(C)C)C2 | / | / | / | / | / | / | ? | / | 34 | Pol kappa inh-2=11
Cc1n[nH]c(=S)n1/N=C/c1ccc(-c2ccccc2[N+](=O)[O-])o1 | . | . | . | . | . | . | / | / | /
COc1cc(/C=C(\C#N)C(=O)Nc2cccc(C(=O)O)c2)ccc1OCc1ccc(Cl)cc1 | ? | .[0.0935 µM] | 56µM | ? | ? | 10µM | ? | / | 76
C#CCOCCOCCOCCNc1nc(N2CCN(C(=O)[C@H]([C@@H](C)CC)n3cc([C@@H](N)CC(C)C)nn3)CC2)nc(N2CCN(C(=O)[C@H](CCCCN)n3cc([C@@H](N)C(C)CC)nn3)CC2)n1 (stereo not given in full) | . | . | . | . | ? | . | / | / | /
COc1cccc(N2CC(NC(=O)c3cc4ccccc4o3)CC2=O)c1 (stereo not given) | . | . | . | . | . | ? | / | / | /
